Where “and” joins values, the source holds several entries; their conditions need not be identical. Equal values may be shown once. Inconclusive results are not listed. Calls of active or inactive are those of the source. The call rests on the fitted dose curve; in most records, active means well fitted curve in the direction sought with a large enough effect in the repeat runs; inconclusive means weak or mixed curves; inactive means no such curve, though single readings can be large; an effect the other way counts as inactive or inconclusive.
system: not listed separately; experiment: qHTS assay to identify small molecule agonists of the constitutive androstane receptor (CAR) signaling pathway - cell viability counter screen (AID 1224836); conditions: HepG2-CYP2B6-hCAR viability, CellTiter-Fluor, 23 h, PK11195 added to every well; series mostly up to 92.4 µM; viability change, negative = cytotoxic: at the top concentration; further: nearly all actives have a fitted effect of over 45% in size
Outline: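 Fluorescence from CellTiter-Fluor indicates live cells after 23 h exposure. The human hepatoma line expresses hCAR and a CYP2B6-2.2kb reporter. Incubation medium contains 0.75 uM PK11195 (final).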
On the % scale 0 is the no-effect control and ±100 the full control effect; potency means the concentration at half of the fitted maximal effect.

Compound | viability change, negative = cytotoxic | Potency
CC#C[C@]1(O)CC[C@H]2[C@@H]3C[C@H](C)C4=CC(=O)CC[C@]4(C)[C@H]3CC[C@@]21C | -0.117% [at 42.5 µM] (inactive) | 
CN | -0.569% (inactive) | 
BrCCCBr | 4.66% (inactive) | 
CC(C)C(Nc1ccc(C(F)(F)F)cc1Cl)C(=O)OC(C#N)c1cccc(Oc2ccccc2)c1 (stereo not drawn) | 1.35% (inactive) | 
CN1C2CCC(C)(C)C1CC(OC(=O)C(O)(c1cccs1)c1cccs1)C2 (stereo not drawn) | -5.96% [at 42.5 µM] (inactive) | 
C[C@]12CC[C@H]3[C@@H](CCC4=CC(=O)CC[C@@H]43)[C@@H]1CC[C@@H]2OC(=O)CCc1ccco1 | 6.52% [at 42.5 µM] (inactive) | 
[O]=[Cr][O][Cr]=[O] | 1.52% (inactive) | 
CNC(=O)CSP(=O)(OC)OC | 1.91% (inactive) | 
CCNS(=O)(=O)C(F)(F)C(F)(F)C(F)(F)C(F)(F)C(F)(F)C(F)(F)C(F)(F)C(F)(F)F | 7.04% (inactive) | 
ClSC(Cl)(Cl)Cl | 4.23% (inactive) | 
COc1ccc2c3c1O[C@H]1[C@H](O)CC[C@H]4[C@@H](C2)N(C)CC[C@@]341 | -1.03% (inactive) | 
Cc1ccn2nc(S(=O)(=O)Nc3c(F)cccc3F)nc2n1 | 0.71% (inactive) | 
C[C@H]1[C@H](c2ccc(Cl)cc2)SC(=O)N1C(=O)NC1CCCCC1 | -19.2% (inactive) | 
Oc1ccc2[nH]cc(CCCCN3CC=C(c4ccccc4)CC3)c2c1 | -15.8% [at 42.5 µM] (inactive) | 
CC(C)=CCN1CC[C@@]2(C)c3cc(O)ccc3C[C@@H]1[C@@H]2C | -15.2% (inactive) | 
Oc1ccc([C@H]2CNCc3c2ccc(O)c3O)cc1O | -15.2% [at 42.5 µM] (inactive) | 
[Cl][Hg][c]1ccccc1 |  | 6.86 µM (active)
CC1(C)C(C=C(Cl)Cl)C1C(=O)OC(C#N)c1ccc(F)c(Oc2ccccc2)c1 (stereo not drawn) | 12.6% (inactive) | 
COC(=O)c1ccccc1S(=O)(=O)NC(=O)Nc1nc(C)nc(OC)n1 | -5.95% (inactive) | 
O=Cc1ccccc1 | 10.7% (inactive) | 
O=C(Nc1ccc(F)cc1F)c1cccnc1Oc1cccc(C(F)(F)F)c1 | 3.16% (inactive) | 
O=C(N[C@@H]1N=C(c2ccccc2F)c2cccc3c2N(CC3)C1=O)c1cc2ccccc2[nH]1 | 3.89% [at 42.5 µM] (inactive) | 
O=C1C2(Cl)C3(Cl)C4(Cl)C(Cl)(Cl)C5(Cl)C3(Cl)C1(Cl)C5(Cl)C24Cl (stereo not drawn) |  | 60.1 µM (active)
Nc1ccccc1-c1ccccc1 | -6.98% (inactive) | 
CN1[C@@H]2CC[C@H]1CC(O)C2 (stereo partly drawn) | 0.0858% (inactive) | 
C[C@]12C/C(=C/O)C(=O)C[C@@H]1CC[C@@H]1[C@@H]2CC[C@@]2(C)[C@H]1CC[C@]2(C)O | 3.58% [at 42.5 µM] (inactive) | 
C=CC(=O)[O][Sn]([CH2]CCC)([CH2]CCC)[CH2]CCC |  | 1.22 µM (active)
O=[N+]([O-])c1ccc(Cl)c(Cl)c1Cl | -1.52% (inactive) | 

system: not listed separately; experiment: qHTS assay to identify small molecule antagonists of the constitutive androstane receptor (CAR) signaling pathway - cell viability counter screen (AID 1224837); conditions: HepG2-CYP2B6-hCAR viability, CellTiter-Fluor, 23 h, co-treated with 50 nM CITCO; series mostly up to 92.4 µM; activity change, negative = cytotoxicity: at the top concentration; further: nearly all actives have a fitted effect of over 45% in size
Outline: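 Cells are seeded, rested 4 hr at 37 C/5% CO2, dosed with compound (15-point series) and 50 nM CITCO, incubated a further 23 hr, and then CellTiter-Fluor reagent is added before fluorescence is read. The line is HepG2 with stable hCAR and CYP2B6-2.2kb.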

Compound | activity change, negative = cytotoxicity | Potency
CN | 0.803% (inactive) | 
CC(C)C(Nc1ccc(C(F)(F)F)cc1Cl)C(=O)OC(C#N)c1cccc(Oc2ccccc2)c1 (stereo not drawn) | 9.73% (inactive) | 
CN1C2CCC(C)(C)C1CC(OC(=O)C(O)(c1cccs1)c1cccs1)C2 (stereo not drawn) | -9.93% [at 42.5 µM] (inactive) | 
C[C@]12CC[C@H]3[C@@H](CCC4=CC(=O)CC[C@@H]43)[C@@H]1CC[C@@H]2OC(=O)CCc1ccco1 | 2.98% [at 42.5 µM] (inactive) | 
[O]=[Cr][O][Cr]=[O] | 1.18% (inactive) | 
CCNS(=O)(=O)C(F)(F)C(F)(F)C(F)(F)C(F)(F)C(F)(F)C(F)(F)C(F)(F)C(F)(F)F | -2.8% (inactive) | 
COc1ccc2c3c1O[C@H]1[C@H](O)CC[C@H]4[C@@H](C2)N(C)CC[C@@]341 | -5.74% (inactive) | 
C[C@H]1[C@H](c2ccc(Cl)cc2)SC(=O)N1C(=O)NC1CCCCC1 | -12.6% (inactive) | 
Oc1ccc2[nH]cc(CCCCN3CC=C(c4ccccc4)CC3)c2c1 | -19.6% [at 42.5 µM] (inactive) | 
CC(C)=CCN1CC[C@@]2(C)c3cc(O)ccc3C[C@@H]1[C@@H]2C | -15.6% (inactive) | 
Oc1ccc([C@H]2CNCc3c2ccc(O)c3O)cc1O | -23.7% [at 42.5 µM] (inactive) | 
[Cl][Hg][c]1ccccc1 |  | 4.33 µM (active)
O=C(N[C@H]1N=C(c2ccccc2F)c2cccc3c2N(CC3)C1=O)c1cc2ccccc2[nH]1 | 6.14% [at 42.5 µM] (inactive) | 
CC1(C)C(C=C(Cl)Cl)C1C(=O)OC(C#N)c1ccc(F)c(Oc2ccccc2)c1 (stereo not drawn) | 7.32% (inactive) | 
COC(=O)c1ccccc1S(=O)(=O)NC(=O)Nc1nc(C)nc(OC)n1 | 6.83% (inactive) | 
O=Cc1ccccc1 | 5.94% (inactive) | 
CC(C)c1c(CN(C)C(C)Cc2ccccc2)n(C)n(-c2ccccc2)c1=O (stereo not drawn) | -17.4% [at 42.5 µM] (inactive) | 
O=C(N[C@@H]1N=C(c2ccccc2F)c2cccc3c2N(CC3)C1=O)c1cc2ccccc2[nH]1 | 1.43% [at 42.5 µM] (inactive) | 
O=C1C2(Cl)C3(Cl)C4(Cl)C(Cl)(Cl)C5(Cl)C3(Cl)C1(Cl)C5(Cl)C24Cl (stereo not drawn) |  | 60.1 µM (active)
Nc1ccccc1-c1ccccc1 | -4.49% (inactive) | 
CN1[C@@H]2CC[C@H]1CC(O)C2 (stereo partly drawn) | -1.46% (inactive) | 
C[C@]12C/C(=C/O)C(=O)C[C@@H]1CC[C@@H]1[C@@H]2CC[C@@]2(C)[C@H]1CC[C@]2(C)O | 3.88% [at 42.5 µM] (inactive) | 
C=CC(=O)[O][Sn]([CH2]CCC)([CH2]CCC)[CH2]CCC |  | 1.93 µM (active)
ClC(Cl)C(Cl)(Cl)Cl | -0.944% (inactive) | 
Brc1cccc(-c2ccccc2)c1 | -0.429% (inactive) | 
O=[N+]([O-])c1ccc(Cl)c(Cl)c1Cl | 4.42% (inactive) | 

molecular target: Nuclear receptor subfamily 1 group I member 3 (Homo sapiens) (UniProt Q14994); experiment: qHTS assay to identify small molecule antagonists of the constitutive androstane receptor (CAR) signaling pathway (AID 1224838); conditions: HepG2-CYP2B6-hCAR luciferase, CITCO-stimulated, 24 h; series mostly up to 92.4 µM; activity, negative = inhibition: at the top concentration;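 further: HepG2 cells stably expressing hCAR with CYP2B6 luciferase reporter stimulated by CITCO; nearly all actives have a fitted effect of over 40% in size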
Outline: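 Luminescence from a CYP2B6-2.2kb promoter reporter in hCAR-expressing HepG2 cells reflects CAR signaling. Cells received compounds at 15 concentrations and 50 nM CITCO (final), then incubated 24 h at 37 C/5% CO2.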

Sequence of Nuclear receptor subfamily 1 group I member 3 (Homo sapiens) (Q14994 whole entry, looked up): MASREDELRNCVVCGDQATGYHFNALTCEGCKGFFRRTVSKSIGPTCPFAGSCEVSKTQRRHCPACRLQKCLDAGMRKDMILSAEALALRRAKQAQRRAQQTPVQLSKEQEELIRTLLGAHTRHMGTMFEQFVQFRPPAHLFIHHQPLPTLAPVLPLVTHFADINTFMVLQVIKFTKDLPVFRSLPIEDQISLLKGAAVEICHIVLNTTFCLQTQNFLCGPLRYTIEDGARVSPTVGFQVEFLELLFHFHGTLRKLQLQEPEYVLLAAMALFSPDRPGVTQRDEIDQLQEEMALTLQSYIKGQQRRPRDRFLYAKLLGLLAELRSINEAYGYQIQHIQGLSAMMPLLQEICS

Compound | activity, negative = inhibition | Potency
CN | 6.95% (inactive) | 
BrCCCBr | 15.4% (inactive) | 
CC(C)C(Nc1ccc(C(F)(F)F)cc1Cl)C(=O)OC(C#N)c1cccc(Oc2ccccc2)c1 (stereo not drawn) | 26.5% (inactive) | 
CN1C2CCC(C)(C)C1CC(OC(=O)C(O)(c1cccs1)c1cccs1)C2 (stereo not drawn) | -12.8% [at 42.5 µM] (inactive) | 
C[C@]12CC[C@H]3[C@@H](CCC4=CC(=O)CC[C@@H]43)[C@@H]1CC[C@@H]2OC(=O)CCc1ccco1 | 22.6% [at 42.5 µM] (inactive) | 
[O]=[Cr][O][Cr]=[O] | -1.88% (inactive) | 
Oc1cccc(Cl)c1Cl | 24.3% (inactive) | 
CNC(=O)CSP(=O)(OC)OC | -12.1% (inactive) | 
CCNS(=O)(=O)C(F)(F)C(F)(F)C(F)(F)C(F)(F)C(F)(F)C(F)(F)C(F)(F)C(F)(F)F | 2.23% (inactive) | 
CN1C(=O)[C@@H](NC(=O)c2cc3ccccc3[nH]2)N=C(c2ccccc2)c2ccccc21 | -11.3% [at 42.5 µM] (inactive) | 
ClSC(Cl)(Cl)Cl | -9.88% (inactive) | 
COc1ccc2c3c1O[C@H]1[C@H](O)CC[C@H]4[C@@H](C2)N(C)CC[C@@]341 | 0.193% (inactive) | 
CC(Cl)CCl (stereo not drawn) | -1.54% (inactive) | 
Cc1ccn2nc(S(=O)(=O)Nc3c(F)cccc3F)nc2n1 | -12.9% (inactive) | 
C[C@H]1[C@H](c2ccc(Cl)cc2)SC(=O)N1C(=O)NC1CCCCC1 | 90% (inactive) | 
Oc1ccc([C@H]2CNCc3c2ccc(O)c3O)cc1O | -5.74% [at 42.5 µM] (inactive) | 
[Cl][Hg][c]1ccccc1 |  | 3.86 µM (active)
O=C(N[C@H]1N=C(c2ccccc2F)c2cccc3c2N(CC3)C1=O)c1cc2ccccc2[nH]1 | -29.2% [at 42.5 µM] (inactive) | 
CC1(C)C(C=C(Cl)Cl)C1C(=O)OC(C#N)c1ccc(F)c(Oc2ccccc2)c1 (stereo not drawn) | -6.28% (inactive) | 
O=Cc1ccccc1 | -2.42% (inactive) | 
CC(C)c1c(CN(C)C(C)Cc2ccccc2)n(C)n(-c2ccccc2)c1=O (stereo not drawn) | 74.2% [at 42.5 µM] (inactive) | 
O=C(N[C@@H]1N=C(c2ccccc2F)c2cccc3c2N(CC3)C1=O)c1cc2ccccc2[nH]1 | 99.3% [at 42.5 µM] (inactive) | 
O=C1C2(Cl)C3(Cl)C4(Cl)C(Cl)(Cl)C5(Cl)C3(Cl)C1(Cl)C5(Cl)C24Cl (stereo not drawn) |  | 23.9 µM (active) and 52.2 µM (active)
Nc1ccccc1-c1ccccc1 | 13.2% (inactive) | 
CN1[C@@H]2CC[C@H]1CC(O)C2 (stereo partly drawn) | 6.54% (inactive) | 
C[C@]12C/C(=C/O)C(=O)C[C@@H]1CC[C@@H]1[C@@H]2CC[C@@]2(C)[C@H]1CC[C@]2(C)O |  | inactive
C=CC(=O)[O][Sn]([CH2]CCC)([CH2]CCC)[CH2]CCC |  | 0.486 µM (active)
Brc1cccc(-c2ccccc2)c1 | 18% (inactive) | 
O=[N+]([O-])c1ccc(Cl)c(Cl)c1Cl | 39.1% (inactive) | 
